Compounds without any hit were thinned out: in the full panel of roughly 83,000, 20% have a hit.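 Cells were grown in 96-well plates and exposed to the test compound at a single concentration for 48 hours; results are reported as percent growth, with values below 10 considered active.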 The source made the active and inactive calls.
Columns and labels:
Assay in all cases: NCI-60 one-dose screen, 48 h (100 = growth as untreated, 0 = no growth, -100 = all killed)
Details in all cases: 10 µM unless noted
SR leukemia = test system: SR leukemia
RPMI-8226 leukemia = test system: RPMI-8226 leukemia
OVCAR-5 ovarian = test system: OVCAR-5 ovarian
OVCAR-4 ovarian = test system: OVCAR-4 ovarian
SK-OV-3 ovarian = test system: SK-OV-3 ovarian
IGROV1 ovarian = test system: IGROV1 ovarian
OVCAR-3 ovarian = test system: OVCAR-3 ovarian
HS 578T breast = test system: HS 578T breast
NCI/ADR-RES ovarian = test system: NCI/ADR-RES ovarian
T-47D breast = test system: T-47D breast
BT-549 breast = test system: BT-549 breast
MDA-MB-435 melanoma = test system: MDA-MB-435 melanoma
SW-620 colon = test system: SW-620 colon
MCF7 breast = test system: MCF7 breast
HCT-116 colon = test system: HCT-116 colon
HCC-2998 colon = test system: HCC-2998 colon
KM12 colon = test system: KM12 colon
OVCAR-8 ovarian = test system: OVCAR-8 ovarian

Measured: growth

CN1CCN(C(=O)c2ccc(NC(=O)Nc3ccc(-c4nc(N5CCOCC5)c5cccn5n4)cc3)cc2)CC1
active: SR leukemia 3.45% | RPMI-8226 leukemia -2.3% | OVCAR-5 ovarian 0.331% | OVCAR-4 ovarian -20.2% | SK-OV-3 ovarian -31.2% | IGROV1 ovarian -29.2% | OVCAR-3 ovarian -5.24% | HS 578T breast -28.9% | T-47D breast -34.3% | BT-549 breast -9.61% | MDA-MB-435 melanoma 0.865% | MCF7 breast 5.32% | HCT-116 colon 7.02% | HCC-2998 colon 5.54% | KM12 colon 9.01%
inactive: NCI/ADR-RES ovarian 60.5% | SW-620 colon 11%

C=C(C)[C@@H]1CC[C@]2(C)[C@H](CC=C3[C@@H]4[C@H](C)[C@@H](C)CC[C@]4(CO)CC[C@]32C)[C@@]1(C)CCCN
inactive: OVCAR-5 ovarian 60.6% | SK-OV-3 ovarian 14.1% | IGROV1 ovarian 30% | OVCAR-3 ovarian 20.1% | HS 578T breast 25.3% | NCI/ADR-RES ovarian 14.1% | BT-549 breast 55.3%
active: SR leukemia -35.4% | RPMI-8226 leukemia -33.7% | OVCAR-4 ovarian 5.39% | T-47D breast -34.1% | MDA-MB-435 melanoma -60.3% | SW-620 colon -74.8% | MCF7 breast 0.962% | HCT-116 colon -57.8% | HCC-2998 colon -93.3% | KM12 colon -41.3%

C=CCn1cc(-c2nc3ccccc3s2)c2cc(-c3ccc4c5c(cccc35)C(=O)N(N)C4=O)ccc21
inactive: SR leukemia 89.7% | RPMI-8226 leukemia 99.3% | OVCAR-5 ovarian 103% | OVCAR-4 ovarian 97.8% | SK-OV-3 ovarian 95.3% | IGROV1 ovarian 69.8% | OVCAR-3 ovarian 100% | HS 578T breast 103% | NCI/ADR-RES ovarian 96.5% | T-47D breast 78.2% | BT-549 breast 94.4% | MDA-MB-435 melanoma 103% | SW-620 colon 98.5% | MCF7 breast 75.2% | HCT-116 colon 96.6% | HCC-2998 colon 102% | KM12 colon 100%

CCCCCCNC(=O)Oc1ccc(/C(=C(/C)Cc2ccc(OC)cc2)c2ccc(OCCCN(C)C)cc2)cc1
inactive: OVCAR-8 ovarian 13.3% | SK-OV-3 ovarian 88.4% | OVCAR-3 ovarian 55.9% | HS 578T breast 52.9% | NCI/ADR-RES ovarian 67.5% | T-47D breast 18.9% | BT-549 breast 79% | MDA-MB-435 melanoma 19.5% | HCC-2998 colon 35.2% | KM12 colon 35.6%
active: SR leukemia -53.3% | RPMI-8226 leukemia -20.4% | SW-620 colon -21.8% | MCF7 breast 8.65% | HCT-116 colon -52.2%

C=CCc1c2c(c(OC)c3ccoc13)C(=O)/C(=C/c1ccccc1OC)O2
inactive: SR leukemia 48% | RPMI-8226 leukemia 29.2% | OVCAR-5 ovarian 114% | OVCAR-4 ovarian 69.7% | SK-OV-3 ovarian 79.6% | IGROV1 ovarian 54.8% | OVCAR-3 ovarian 40.6% | HS 578T breast 58.1% | NCI/ADR-RES ovarian 35.2% | T-47D breast 59.8% | BT-549 breast 46.1% | MDA-MB-435 melanoma 47.8% | SW-620 colon 47.2% | MCF7 breast 32.6% | HCT-116 colon 21.4% | KM12 colon 46.8%

COc1ccc2nc3ccc(OC)cc3c(SCCCN)c2c1
active: SR leukemia -30.8% | RPMI-8226 leukemia -22.7% | HCT-116 colon -49.8%
inactive: OVCAR-5 ovarian 83.2% | OVCAR-4 ovarian 63.9% | SK-OV-3 ovarian 95% | IGROV1 ovarian 97.2% | OVCAR-3 ovarian 71.3% | HS 578T breast 89.7% | T-47D breast 76.5% | BT-549 breast 95.5% | MDA-MB-435 melanoma 87.3% | SW-620 colon 18.3% | MCF7 breast 28.7% | HCC-2998 colon 105% | KM12 colon 83.2%

COc1cccc(CNc2ncnc3c2ncn3C2OC(CO)C(O)C2O)c1O (stereo unspecified)
inactive: OVCAR-4 ovarian 11.3% | T-47D breast 16.6% | MCF7 breast 65.5% | HCT-116 colon 10.2% | KM12 colon 36.6%
active: SR leukemia -9.69% | RPMI-8226 leukemia -28.5% | OVCAR-5 ovarian 9.68% | SK-OV-3 ovarian -61.5% | IGROV1 ovarian -23.4% | OVCAR-3 ovarian -0.409% | HS 578T breast -27% | NCI/ADR-RES ovarian 2.34% | BT-549 breast -9.05% | MDA-MB-435 melanoma 5.51% | SW-620 colon 6.4%

O=c1oc2ccccc2cc1C1=NN=C(SCc2ccccc2)SC1
inactive: SR leukemia 89.4% | OVCAR-8 ovarian 101% | OVCAR-5 ovarian 105% | OVCAR-4 ovarian 88.9% | SK-OV-3 ovarian 97.8% | OVCAR-3 ovarian 103% | HS 578T breast 103% | T-47D breast 85.5% | BT-549 breast 102% | MDA-MB-435 melanoma 107% | SW-620 colon 106% | MCF7 breast 94.3% | HCT-116 colon 99.1% | HCC-2998 colon 109% | KM12 colon 99.7%

Oc1c(Cl)cc(Cl)cc1/C=N/Nc1nnc(N/N=C/c2cc(Cl)cc(Cl)c2O)c2ccccc12
inactive: OVCAR-8 ovarian 17.4% | OVCAR-5 ovarian 40.4% | SK-OV-3 ovarian 29.3% | IGROV1 ovarian 13.1% | OVCAR-3 ovarian 14.1% | HS 578T breast 31.6% | T-47D breast 14.8% | BT-549 breast 15.7% | MDA-MB-435 melanoma 14.2% | SW-620 colon 17.2% | HCT-116 colon 10% | HCC-2998 colon 33.1%
active: SR leukemia 3.92% | OVCAR-4 ovarian 8.13% | NCI/ADR-RES ovarian 1.78% | MCF7 breast 7.3% | KM12 colon 6.29%

COc1ccc2nc(NC(=O)CSc3nnc4n3S(=O)(=O)c3ccccc3N4C)sc2c1
inactive: SR leukemia 65.1% | OVCAR-5 ovarian 97.5% | OVCAR-4 ovarian 107% | SK-OV-3 ovarian 136% | IGROV1 ovarian 12.9% | OVCAR-3 ovarian 112% | HS 578T breast 89.8% | NCI/ADR-RES ovarian 98.5% | T-47D breast 99.2% | BT-549 breast 113% | MDA-MB-435 melanoma 113% | SW-620 colon 107% | MCF7 breast 96.6% | HCT-116 colon 97.1% | HCC-2998 colon 108%

N#CCSc1nnc2n(Cc3ccccc3)c(=O)c3c4c(sc3n12)CCCC4
inactive: SR leukemia 94.8% | OVCAR-8 ovarian 95.1% | OVCAR-5 ovarian 92.2% | OVCAR-4 ovarian 101% | SK-OV-3 ovarian 107% | IGROV1 ovarian 74.2% | OVCAR-3 ovarian 98.5% | HS 578T breast 95.3% | NCI/ADR-RES ovarian 91% | T-47D breast 111% | BT-549 breast 98.7% | MDA-MB-435 melanoma 107% | SW-620 colon 109% | MCF7 breast 98.9% | HCT-116 colon 92.7% | HCC-2998 colon 105% | KM12 colon 101%

COc1ccc(-c2cc(-c3ccc(Cl)cc3)c(C#N)c(=O)n2CCCCC(=O)Nc2ccccc2N)cc1
inactive: SR leukemia 15.5% | OVCAR-8 ovarian 42.8% | OVCAR-5 ovarian 58.6% | OVCAR-4 ovarian 66.5% | SK-OV-3 ovarian 78% | IGROV1 ovarian 47.4% | OVCAR-3 ovarian 69.5% | HS 578T breast 75.7% | NCI/ADR-RES ovarian 37.3% | T-47D breast 37.5% | BT-549 breast 46.1% | MDA-MB-435 melanoma 39% | MCF7 breast 41.6% | HCT-116 colon 24.4% | HCC-2998 colon 68.3% | KM12 colon 39.4%

C=C1C(=O)O[C@H]2[C@H]1CC/C(COC(=O)NCc1cc[nH]c1)=C\CC[C@@]1(C)O[C@@H]21
active: SR leukemia 4.94%
inactive: OVCAR-8 ovarian 70.8% | OVCAR-5 ovarian 50.5% | OVCAR-4 ovarian 57.1% | SK-OV-3 ovarian 75.7% | IGROV1 ovarian 15.5% | OVCAR-3 ovarian 16.6% | HS 578T breast 63% | NCI/ADR-RES ovarian 90.6% | T-47D breast 69.5% | BT-549 breast 55.6% | MDA-MB-435 melanoma 34.2% | SW-620 colon 21.6% | MCF7 breast 34.8% | HCT-116 colon 36.1% | HCC-2998 colon 95%

CC(=O)[C@@H]1CCC=C2CC[C@]3(C)[C@@H](CC[C@@H]4[C@@]5(C)CCCNC(C)(C)[C@@H]5CC[C@]43C)[C@H]21
inactive: OVCAR-5 ovarian 16.8% | SK-OV-3 ovarian 93% | T-47D breast 33.9% | BT-549 breast 75.9%
active: SR leukemia -45.2% | OVCAR-8 ovarian -84.4% | OVCAR-4 ovarian -67.5% | IGROV1 ovarian -94.2% | OVCAR-3 ovarian -93.3% | HS 578T breast -30.9% | NCI/ADR-RES ovarian -52.2% | MDA-MB-435 melanoma -71.1% | MCF7 breast -72.9% | HCT-116 colon -96.2% | HCC-2998 colon -93.8% | KM12 colon -79%

CCCC(O)Cn1ncc(C(=O)OCC)c1NC(=O)NCc1ccccc1F (stereo unspecified)
inactive: SR leukemia 93.5% | OVCAR-8 ovarian 89.9% | OVCAR-5 ovarian 108% | OVCAR-4 ovarian 87.1% | SK-OV-3 ovarian 102% | IGROV1 ovarian 92.9% | OVCAR-3 ovarian 91.1% | HS 578T breast 102% | NCI/ADR-RES ovarian 92.6% | T-47D breast 87.2% | BT-549 breast 90.2% | MDA-MB-435 melanoma 103% | SW-620 colon 105% | MCF7 breast 88% | HCT-116 colon 73.8% | HCC-2998 colon 87.8% | KM12 colon 97.3%

COc1ccc(OC)c(C(=O)/C=C/c2cc3c(c(OC)c2OC)OCO3)c1
inactive: SR leukemia 17.8% | OVCAR-8 ovarian 58.1% | OVCAR-5 ovarian 121% | OVCAR-4 ovarian 63.4% | SK-OV-3 ovarian 79.1% | IGROV1 ovarian 71.5% | OVCAR-3 ovarian 59.4% | HS 578T breast 75.9% | NCI/ADR-RES ovarian 63.1% | T-47D breast 70.6% | BT-549 breast 65.6% | MDA-MB-435 melanoma 63.2% | SW-620 colon 68.8% | MCF7 breast 31.4% | HCT-116 colon 43.6% | HCC-2998 colon 86.3% | KM12 colon 55%

O=C(Nc1ccc(NC(=O)c2cc(=O)[nH]c3ccccc23)cc1)Nc1cccc(C(F)(F)F)c1
inactive: SR leukemia 61.1% | OVCAR-8 ovarian 65.2% | OVCAR-5 ovarian 84.3% | OVCAR-4 ovarian 74.2% | SK-OV-3 ovarian 69.1% | IGROV1 ovarian 64.9% | OVCAR-3 ovarian 63.9% | HS 578T breast 50.8% | NCI/ADR-RES ovarian 103% | T-47D breast 58.1% | BT-549 breast 62.8% | MDA-MB-435 melanoma 77.1% | SW-620 colon 59.6% | MCF7 breast 70.7% | HCT-116 colon 41.1% | KM12 colon 53.3%

CN(C)c1ccc(/C=C/C(=O)c2ccc(-n3cc(CN4CCN(c5cc6c(cc5F)c(=O)c(C(=O)O)cn6C5CC5)CC4)nn3)cc2)cc1
active: SR leukemia 7.11% | HCT-116 colon -10.3%
inactive: OVCAR-8 ovarian 23.3% | OVCAR-5 ovarian 84.2% | SK-OV-3 ovarian 71.6% | IGROV1 ovarian 39.6% | OVCAR-3 ovarian 46.6% | NCI/ADR-RES ovarian 92.1% | T-47D breast 76.8% | BT-549 breast 32% | MDA-MB-435 melanoma 64.7% | SW-620 colon 43.2% | MCF7 breast 24.2% | HCC-2998 colon 79.3% | KM12 colon 32.9%
